Results: PubChem BioAssay (Tox21)
Values without a mark were called inactive. Records with an inconclusive call do not appear. A call without a number means that no potency is given here. Activity calls are given as the source filed them. Unless noted, calls follow the shape of the full dose curve.

Tests used:
[1] = Nuclear factor erythroid 2-related factor 2/antioxidant responsive element (Nrf2/ARE) small molecule agonists: qHTS cell viability counter screen in human keratinocytes (AID 1919968; active = well fitted curve in the direction sought with a large enough effect in the repeat runs; an effect the other way counts as inactive or inconclusive; also: nearly all actives have a fitted effect of over 55% in size)
Outline: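 After a 5 h attachment period, ARE-reporter keratinocytes were dosed with compounds in DMSO and then cultured 23 h at 37 C. Cell viability came from CellTiter-Fluor signal read after a further 1 h.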

[2] = Nuclear factor erythroid 2-related factor 2/antioxidant responsive element (Nrf2/ARE) small molecule agonists: luciferase reporter gene qHTS assay in human keratinocytes (AID 1919969); also: nearly all actives have a fitted effect of over 35% in size
[3] = target: Gonadotropin-releasing hormone receptor (Homo sapiens) (UniProt P30968); assay: Human gonadotropin-releasing hormone receptor (GnRHR) small molecule agonists, calcium flux assay in GnRHR-HEK293 cells (AID 1920063); also: nearly all actives have a fitted effect of over 35% in size
Gonadotropin-releasing hormone receptor (Homo sapiens), sequence (P30968 whole entry, looked up): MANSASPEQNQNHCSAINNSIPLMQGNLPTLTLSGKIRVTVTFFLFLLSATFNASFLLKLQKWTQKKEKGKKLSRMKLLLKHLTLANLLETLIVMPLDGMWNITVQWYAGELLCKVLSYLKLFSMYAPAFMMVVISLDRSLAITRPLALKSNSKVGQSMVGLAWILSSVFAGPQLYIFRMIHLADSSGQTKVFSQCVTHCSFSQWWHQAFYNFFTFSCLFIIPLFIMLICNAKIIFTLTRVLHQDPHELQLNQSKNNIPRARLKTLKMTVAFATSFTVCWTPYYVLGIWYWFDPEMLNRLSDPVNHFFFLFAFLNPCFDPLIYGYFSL
Outline: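 We seeded human GnRHR-expressing HEK293 cells for 18 hours, loaded them with calcium dye for an hour at 37 C, added test compounds, and recorded fluorescence intensity kinetically for three minutes.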

[4] = target: KiSS-1 receptor (Homo sapiens) (UniProt Q969F8); assay: Human kisspeptin (KISS1R) small molecule agonists, calcium flux assay in KISS1R-HEK293 cells (AID 1920064; active = well fitted curve in the direction sought with a large enough effect in the repeat runs; an effect the other way counts as inactive or inconclusive)
KiSS-1 receptor (Homo sapiens), sequence (Q969F8 whole entry, looked up): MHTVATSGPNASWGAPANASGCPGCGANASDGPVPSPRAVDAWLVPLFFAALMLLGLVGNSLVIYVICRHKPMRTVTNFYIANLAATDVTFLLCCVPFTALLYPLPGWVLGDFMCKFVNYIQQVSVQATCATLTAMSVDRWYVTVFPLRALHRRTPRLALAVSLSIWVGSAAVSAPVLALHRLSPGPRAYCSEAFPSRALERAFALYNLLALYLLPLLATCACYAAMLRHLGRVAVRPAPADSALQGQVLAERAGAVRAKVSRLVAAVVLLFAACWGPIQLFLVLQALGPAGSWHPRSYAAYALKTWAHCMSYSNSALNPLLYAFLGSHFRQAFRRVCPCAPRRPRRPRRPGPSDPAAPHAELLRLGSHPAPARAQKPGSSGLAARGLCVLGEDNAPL
Outline: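 Kinetic calcium assay, 1 s sampling over 3 min at Ex/Em 480/540, in HEK293 cells engineered with human KISS1R; compounds delivered in DMSO after 1 h dye loading.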

[5] = G protein-coupled receptor (GPCR) small molecule agonists, calcium flux assay: HEK293 wild type cell line counter screen (AID 1920065)
Outline: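 Calcium-sensitive dye, loaded 1 h at 37 C into cells cultured 18 h, reports compound-evoked calcium release as fluorescence (Ex/Em 480/540), measured over 3 min. Agonist mode; 15-point titrations, triplicate.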

[6] = p53 small molecule agonists, cell-based qHTS assay with human liver microsomes (AID 1963577);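 also: p53 response element beta-lactamase reporter cells with liver microsomes plus NADPH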
Outline: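 With metabolic activation: human liver microsomes (0.5 mg/mL final) plus NADPH (0.5 mg/mL final) added alongside compounds to p53RE-bla cells; 16 h 37 C exposure; beta-lactamase read by LiveBLAzer fluorescence.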

[7] = p53 small molecule agonists, cell-based qHTS assay with rat liver microsomes (AID 1963578)
Outline: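 Metabolic activation by rat liver microsomes and NADPH, each 0.5 mg/mL final, added right after compounds to p53RE-bla reporter cells (4,000/well, plated 5 h earlier). 16 h at 37 C, then LiveBLAzer substrate for 2 h at room temperature in the dark; fluorescence read-out.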

[8] = p53 small molecule agonists, cell-based qHTS assay with human liver microsomes: qHTS cell viability counter screen (AID 1963579); also: nearly all actives have a fitted effect of over 45% in size
Outline: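 Metabolic activation used human liver microsomes and NADPH, both 0.5 mg/mL final, over 16 hours at 37 C on p53RE-bla cells (4,000/well). Cytotoxicity measured by CellTiter-Glo luminescence, 30 min at room temperature.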

[9] = p53 small molecule agonists, cell-based qHTS assay with rat liver microsomes: qHTS cell viability counter screen (AID 1963580); also: nearly all actives have a fitted effect of over 45% in size
Outline: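 p53RE-bla HCT-116 cells (4,000/well) rested 5 h at 37 C, then given Tox21 compounds in DMSO with rat liver microsomes (0.5 mg/mL final) plus NADPH (0.5 mg/mL final) for 16 h at 37 C. Viability read by CellTiter-Glo luminescence after 30 min at room temperature.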

[10] = p53 small molecule agonists, cell-based qHTS assay: qHTS cell viability counter screen (AID 1963581); also: nearly all actives have a fitted effect of over 45% in size
Outline: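 Following 5 h attachment, HCT-116 p53RE-bla cells took up compound for 16 h at 37 C; the reporter was read with B/G FRET substrate (2 h RT), and viability then via CellTiter-Glo ATP luminescence.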

[11] = p53 small molecule agonists, cell-based qHTS assay (AID 1963582; active = well fitted activation curve with a large enough effect in the signal ratio in the repeat runs, not every such curve was filed as active; the % refers to the signal ratio; also: potency is read from the fitted curve at half-maximal effect)
Outline: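 In this cell-based concentration-response screen, a p53 response element drives beta-lactamase; cells received DMSO-borne compounds after 5 h culture and were incubated a further 16 h before FRET substrate development.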

[12] = target: 5-hydroxytryptamine receptor 2A (Homo sapiens) (UniProt P28223); assay: 5-hydroxytryptamine receptor 2A (HTR2A) small molecule agonists, cell-based qHTS assay (AID 1963587); also: nearly all actives have a fitted effect of over 30% in size; also: potency is read from the fitted curve at half-maximal effect
5-hydroxytryptamine receptor 2A (Homo sapiens), sequence (P28223 whole entry, looked up): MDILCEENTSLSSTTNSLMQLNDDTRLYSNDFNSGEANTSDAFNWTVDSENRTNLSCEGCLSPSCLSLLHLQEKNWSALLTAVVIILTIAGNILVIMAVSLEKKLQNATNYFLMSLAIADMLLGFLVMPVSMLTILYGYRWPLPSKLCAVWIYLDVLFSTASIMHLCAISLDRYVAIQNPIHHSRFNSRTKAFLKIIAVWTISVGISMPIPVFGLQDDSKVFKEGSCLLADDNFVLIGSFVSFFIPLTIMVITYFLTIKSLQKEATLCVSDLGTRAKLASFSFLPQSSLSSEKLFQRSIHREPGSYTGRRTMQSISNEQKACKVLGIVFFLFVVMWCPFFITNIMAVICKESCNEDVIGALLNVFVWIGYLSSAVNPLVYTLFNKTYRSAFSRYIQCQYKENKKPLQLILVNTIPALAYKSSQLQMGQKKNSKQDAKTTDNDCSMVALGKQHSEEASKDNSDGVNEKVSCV
Outline: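 HTR2A-CHO cells, plated 18 h at 37 C/5% CO2, dye-loaded 1 h at 37 C; compounds in DMSO added by pin tool (agonist mode). Intracellular calcium flux read as kinetic fluorescence on FDSS over 2 min at 1 s intervals.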

[13] = target: Muscarinic acetylcholine receptor M1 (Homo sapiens) (UniProt P11229); assay: Cholinergic receptor muscarinic 1 (CHRM1) small molecule antagonists, cell-based qHTS assay (AID 1963588); also: nearly all actives have a fitted effect of over 40% in size; also: potency is read from the fitted curve at half-maximal effect
Muscarinic acetylcholine receptor M1 (Homo sapiens), sequence (P11229 whole entry, looked up): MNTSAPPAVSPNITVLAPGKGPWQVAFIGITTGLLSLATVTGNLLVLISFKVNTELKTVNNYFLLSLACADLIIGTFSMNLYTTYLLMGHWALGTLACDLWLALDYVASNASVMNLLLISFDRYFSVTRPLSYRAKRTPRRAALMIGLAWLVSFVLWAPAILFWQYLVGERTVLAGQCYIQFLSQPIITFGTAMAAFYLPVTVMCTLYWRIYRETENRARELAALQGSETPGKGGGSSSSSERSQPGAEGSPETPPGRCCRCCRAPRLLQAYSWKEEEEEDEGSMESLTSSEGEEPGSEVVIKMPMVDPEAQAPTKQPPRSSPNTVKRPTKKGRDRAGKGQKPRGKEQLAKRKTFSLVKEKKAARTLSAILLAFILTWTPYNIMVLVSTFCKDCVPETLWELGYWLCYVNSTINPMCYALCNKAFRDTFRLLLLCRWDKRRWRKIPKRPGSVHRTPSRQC
Outline: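 CHRM1-CHO calcium-flux assay, antagonist mode. Cells were seeded 18 h, dye-loaded 1 h at 37 C and given compound for 5 min at RT, then acetylcholine was added at 50nM. FDSS fluorescence was read 3 min; 15 concentrations, three runs.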

[14] = target: Muscarinic acetylcholine receptor M1 (Homo sapiens) (UniProt P11229); assay: Cholinergic receptor muscarinic 1 (CHRM1) small molecule agonists, cell-based qHTS assay (AID 1963589); also: nearly all actives have a fitted effect of over 35% in size
Outline: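 Measures agonist-induced intracellular calcium rise. Stable human CHRM1 CHO line, 1 h dye load at 37 C, compounds from DMSO, kinetic fluorescence read.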

[15] = cAMP Responsive Elements (CRE) small molecule antagonists, cell-based qHTS assay (AID 1963591; active = well fitted inhibition curve with a large enough effect in the signal ratio in the repeat runs, not every such curve was filed as active; the % refers to the signal ratio)
Outline: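 HEK293T cells carrying a CRE-driven beta-lactamase reporter receive compound and NKH477 (0.25 uM final) for 3 h. Fluorescence from LiveBLAzer B/G FRET substrate is read after 2 h at room temperature.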

[16] = target: Beta-2 adrenergic receptor (Homo sapiens) (UniProt P07550); assay: Adrenergic beta2 receptor (ADRB2) small molecule antagonists, cell-based qHTS assay (AID 1963592); also: series mostly up to about 92 µM; nearly all actives have a fitted effect of over 50% in size
Beta-2 adrenergic receptor (Homo sapiens), sequence (P07550 whole entry, looked up): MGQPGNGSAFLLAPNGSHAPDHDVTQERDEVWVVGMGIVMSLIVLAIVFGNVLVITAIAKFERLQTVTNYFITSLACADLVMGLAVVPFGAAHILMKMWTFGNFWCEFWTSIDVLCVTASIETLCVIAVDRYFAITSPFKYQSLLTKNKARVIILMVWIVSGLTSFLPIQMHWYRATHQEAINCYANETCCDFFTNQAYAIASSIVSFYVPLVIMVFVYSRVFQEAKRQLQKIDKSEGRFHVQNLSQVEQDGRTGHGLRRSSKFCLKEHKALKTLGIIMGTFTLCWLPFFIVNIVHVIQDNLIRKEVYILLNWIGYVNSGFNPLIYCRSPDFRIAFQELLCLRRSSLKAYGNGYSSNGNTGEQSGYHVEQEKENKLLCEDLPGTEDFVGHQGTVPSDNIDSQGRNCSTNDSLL
Outline: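 Cells (CHO, stable ADRB2 overexpression) incubated 18-20hr at 37C; compounds added from DMSO; agonist mix (1nM isoproterenol, 100uM IBMX, 25uM Ro-20-1724) added; 0.5hr RT; d2-cAMP and anti-cAMP-cryptate added; 1hr RT; 665/615 nm read.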

[17] = target: Beta-2 adrenergic receptor (Homo sapiens) (UniProt P07550); assay: Adrenergic beta2 receptor (ADRB2) small molecule agonists, cell-based qHTS assay (AID 1963593);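 also: CHO cells stably overexpressing human ADRB2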
Outline: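 CHO cells stably over-expressing ADRB2 were plated overnight at 37C, then dosed with compounds plus a stimulation mix containing 100uM IBMX and 25uM Ro-20-1724 for 0.5hr at room temperature. cAMP was measured by HTRF competition, 1hr.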

[18] = target: D(2) dopamine receptor (Homo sapiens) (UniProt P14416); assay: Dopamine D2 receptor (DRD2) small molecule agonists, cell-based qHTS assay (AID 1963594); also: nearly all actives have a fitted effect of over 35% in size
D(2) dopamine receptor (Homo sapiens), sequence (P14416 whole entry, looked up): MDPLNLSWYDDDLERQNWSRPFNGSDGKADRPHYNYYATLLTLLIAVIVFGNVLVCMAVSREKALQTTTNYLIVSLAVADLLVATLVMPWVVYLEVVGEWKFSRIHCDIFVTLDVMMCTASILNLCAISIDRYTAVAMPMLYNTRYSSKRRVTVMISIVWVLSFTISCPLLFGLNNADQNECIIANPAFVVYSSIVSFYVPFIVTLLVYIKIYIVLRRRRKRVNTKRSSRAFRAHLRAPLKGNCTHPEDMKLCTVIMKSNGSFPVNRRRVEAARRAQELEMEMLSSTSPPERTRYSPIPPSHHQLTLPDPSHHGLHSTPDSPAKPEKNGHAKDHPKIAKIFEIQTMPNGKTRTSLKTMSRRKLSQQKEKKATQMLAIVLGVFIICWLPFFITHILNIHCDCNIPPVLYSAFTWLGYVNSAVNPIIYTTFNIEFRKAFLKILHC
Outline: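 HEK293 cells stably expressing DRD2 were cultured 24 h at 37 C, then given Ro20-1724 (0.1 mM final) and compounds for 10 min at room temperature. NKH477 (200nM) was then added for 30 min. cAMP was read by HTRF.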

[19] = target: D(2) dopamine receptor (Homo sapiens) (UniProt P14416); assay: Dopamine D2 receptor (DRD2) small molecule antagonists, cell-based qHTS assay (AID 1963595; active = well fitted inhibition curve with a large enough effect in the signal ratio in the repeat runs, with a control signal flat; the % refers to the signal ratio)
Outline: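 Stable D2 receptor HEK293 line, 24 h after seeding. Compound preincubated 10 min, then quinpirole (12 nM) with forskolin analogue NKH477 (200 nM), 30 min, room temperature. Detection by time-resolved FRET of cAMP.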

[20] = cAMP Responsive Elements (CRE) small molecule agonists, cell-based qHTS assay (AID 1963590)
Outline: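 A CRE-responsive beta-lactamase reporter in HEK 293T cells was used. Treatment ran 3 h at 37 C; detection used LiveBLAzer B/G FRET substrate for 2 h at room temperature.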

SMILES	Potency [1]	Potency [2]	Potency [3]	outcome [4]	outcome [5]	Potency [6]	Potency [7]	Potency [8]	Potency [9]	Potency [10]	Potency [11]	Potency [12]	Potency [13]	Potency [14]	Potency [15]	Potency [16]	Potency [17]	Potency [18]	Potency [19]	Potency [20]
C[N+]1(C)CCC(=C(c2ccccc2)c2ccccc2)CC1	inactive	inactive	inactive	inactive	inactive	inactive	inactive	inactive	inactive	inactive	inactive	inactive	0.013 µM (active)	inactive	inactive	inactive	inactive	inactive	inactive	–
COc1cc(C(=O)OC(COCCC(C)C)CN2CCOCC2)cc(OC)c1OC (stereo not drawn)	inactive	inactive	inactive	inactive	inactive	inactive	inactive	inactive	inactive	inactive	inactive	inactive	inactive	inactive	–	–	–	inactive	inactive	–
COc1cc(NS(=O)(=O)c2ccc(N)cc2)ncn1	inactive	inactive	inactive	inactive	inactive	inactive	inactive	inactive	inactive	inactive	inactive	inactive	inactive	inactive	inactive	inactive	inactive	–	inactive	–
CC12CCCC=C1C(=O)OC2=O (stereo not drawn)	inactive	inactive	inactive	inactive	inactive	inactive	inactive	inactive	inactive	inactive	inactive	inactive	–	inactive	inactive	inactive	–	inactive	inactive	inactive
[O-][n+]1cccc(/C(Cl)=N/OC[C@@H](O)CN2CCCCC2)c1	inactive	inactive	inactive	inactive	inactive	inactive	inactive	inactive	inactive	inactive	inactive	inactive	–	inactive	inactive	inactive	–	inactive	inactive	inactive
COC(=O)/C=C\C(=O)O	inactive	inactive	inactive	inactive	inactive	inactive	inactive	inactive	inactive	inactive	inactive	inactive	–	inactive	inactive	inactive	–	inactive	inactive	inactive
CN=C(N)NC(=O)Nc1c(C)cccc1C	inactive	inactive	inactive	inactive	inactive	inactive	inactive	inactive	inactive	inactive	inactive	6.74 µM (active)	inactive	inactive	–	inactive	–	inactive	inactive	inactive
C=C(C)C1CC=C(C)C(O)C1 (stereo not drawn)	inactive	inactive	inactive	inactive	inactive	inactive	inactive	inactive	inactive	inactive	inactive	inactive	inactive	inactive	inactive	inactive	–	inactive	–	–
Clc1cc(Cl)cc(Cl)c1	inactive	inactive	inactive	inactive	inactive	inactive	inactive	inactive	inactive	inactive	inactive	inactive	–	inactive	inactive	inactive	inactive	inactive	inactive	inactive
CCCCN(CCCC)CCCOC(=O)c1ccc(N)cc1	inactive	inactive	inactive	inactive	inactive	inactive	inactive	inactive	inactive	inactive	inactive	3.38 µM (active)	inactive	inactive	inactive	–	–	inactive	inactive	–
CC(=O)[C@H]1CC[C@H]2[C@@H]3C[C@H](C)C4=CC(=O)CC[C@]4(C)[C@H]3[C@@H](O)C[C@]12C	inactive	inactive	inactive	inactive	inactive	inactive	inactive	inactive	inactive	inactive	inactive	inactive	inactive	–	–	inactive	inactive	–	inactive	inactive
COC(=O)CCCCCCCCC(=O)OC	inactive	inactive	inactive	inactive	inactive	inactive	inactive	inactive	inactive	inactive	inactive	inactive	inactive	inactive	–	inactive	inactive	–	inactive	–
Nc1cccc2c(=O)[nH][nH]c(=O)c12	inactive	inactive	inactive	inactive	inactive	inactive	inactive	inactive	inactive	inactive	inactive	inactive	inactive	inactive	inactive	inactive	–	inactive	inactive	–
O=c1[nH]c(=O)n([C@H]2O[C@H](CO)[C@@H](O)[C@@H]2O)cc1/C=C\Br	inactive	inactive	inactive	inactive	inactive	inactive	inactive	inactive	inactive	inactive	inactive	inactive	inactive	inactive	inactive	–	–	inactive	inactive	–
CCC(=O)O[C@]1(C(=O)COC)[C@@H](C)C[C@H]2[C@@H]3CCC4=CC(=O)C=C[C@]4(C)C3(F)[C@@H](O)C[C@@]21C (stereo partly drawn)	inactive	inactive	inactive	inactive	inactive	inactive	inactive	inactive	inactive	inactive	inactive	inactive	inactive	–	–	inactive	–	–	inactive	–
CCOC(=O)[C@H](CCc1ccccc1)N[C@H]1CS[C@H](c2cccs2)CN(CC(=O)O)C1=O	inactive	inactive	inactive	inactive	inactive	inactive	inactive	inactive	inactive	inactive	inactive	inactive	inactive	inactive	inactive	inactive	–	–	inactive	–
[O-][n+]1cccc(CO)c1	inactive	inactive	inactive	inactive	inactive	inactive	inactive	inactive	inactive	inactive	inactive	inactive	–	inactive	inactive	inactive	–	inactive	inactive	inactive
O=C1OCCN1/N=C/c1ccc([N+](=O)[O-])o1	inactive	inactive	inactive	inactive	inactive	inactive	inactive	inactive	inactive	inactive	inactive	–	–	–	inactive	inactive	inactive	–	inactive	inactive
CC(=O)OC[C@H]1O[C@@H](n2ncc(=O)[nH]c2=O)[C@H](OC(C)=O)[C@@H]1OC(C)=O	inactive	inactive	inactive	inactive	inactive	inactive	inactive	inactive	inactive	inactive	0.5 µM (active)	–	–	–	inactive	inactive	inactive	inactive	inactive	inactive
COc1ccc(C(C)=O)cc1	inactive	inactive	inactive	inactive	inactive	inactive	inactive	inactive	inactive	inactive	inactive	inactive	–	inactive	inactive	inactive	inactive	inactive	inactive	–
